# In PubChem BioAssay (NCATS):
# Results filed as inconclusive are left out. Unmarked numbers belong to inactive results. The source made the active and inactive calls. Calls follow the shape of the dose curve; as a rule, active = well fitted cell-killing curve with a large enough effect; inconclusive = small, poorly fitted or top-dose-only effect; inactive = flat fitted curve, though single readings scatter.
# Test: qHTS of pediatric cancer cell lines to identify multiple opportunities for drug repurposing: Primary screen for Rh18 cells (AID 1347102); also: nearly all actives have a fitted effect of over 65% in size
# Details: Rh18 rhabdomyosarcoma viability, CellTiter-Glo luminescence, 48 h; series mostly up to 46 µM; activity change, negative = cytotoxic: at the top concentration
# Text: Drug repurposing or repositioning has been offered as a strategy for drug development in oncology programs. This approach has special potential for childhood cancers and other rare or orphan diseases, where the expected return on new drug development has been a disincentive to pharmaceuticals.
# In this project we exploit the poly-pharmacology of drugs to discover new indications via phenotypic screening of a panel of 19 well-characterized cell lines derived from solid tumors seen in children and adolescents. The goal is to identify approved drugs with previously unrecognized anticancer properties that has the potential to reveal new mechanisms and biological processes involved in carcinogenesis or drug resistance. We employed a titration-based paradigm (quantitative high-throughput screening or qHTS), where all compounds were tested at multiple concentrations for their effect on cell viability. Concentration-response curves (CRCs) were derived directly from the primary screen, and both potency and efficacy values were used to identify compounds with robust bioactivity profiles. We screened the NIH Chemical Genomics Center (NCGC) Pharmaceutical Collection (NPC) and Mechanism Interrogation Plate (MIPE) small molecule collections of approved and investigational compounds against these cell lines; and measured metabolically active cells after 48 hours of compound treatment as a proxy for cell viability.
# Assay Submitter: Nathalia J. Martinez, National Center for Advancing Translational Sciences, National Institutes of Health, Rockville, MD, USA; email: natalia.martinez@nih.gov
# [1] Shen, M et al. Quantitative high-throughput phenotypic screening of pediatric cancer cell lines identifies multiple opportunities for drug repurposing. Oncotarget 2017 Dec 19;9(4):4758-4772. PMID 29435139.
# The cells were obtained from University of North Carolina (UNC), Pediatric Preclinical Testing Program (PPT), and Coriell Institute (CI).
# qHTS cell viability assay:
# Cells were assayed in growth media at a density of 500-1,000 cells/well. Five microliters of cells were dispensed into 1,536-well, white, solid-bottom, TC-treated plates (Greiner Bio One) using a multidrop dispenser and incubated at 37 degrees C, 5% CO2, under a humidified atmosphere for 5 hours. Twenty-three nanoliters of compounds and controls (neutral control DMSO or positive control bortezomib at final concentration of 2.3 µM) were subsequently transferred by Kalypsys pintool. For primary screens, the MIPE collection was tested at 11-point dilutions (final concentrations range from 0.78 nM to 46 µM) and the NPC collection at 8-point dilutions (final concentrations range from 0.59 nM to 46 µM). Compounds tested in follow-up screens were assayed at 11-point dilutions. Cells were incubated for 48 hours, followed by addition of 3 µL of CellTiter-Glo (Promega). After a 15 min incubation at room temperature, samples were analyzed for luminescence intensity using a ViewLux High-throughput CCD imager equipped with clear filters.
# % is scaled to controls: 0 for no effect and ±100 for the full control effect; potency is read from the fitted curve at half-maximal effect.
Structure (SMILES),Potency,"activity change, negative = cytotoxic"
O=C(Nc1ncc(SCCN2CCCC2)s1)[C@]1(c2ccc(S(=O)(=O)C3CC3)cc2)C[C@@H]1C1CCCCC1,20.9 µM (active),
C[C@@H]1C[C@H]2[C@@H]3CCC4=CC(=O)C=C[C@]4(C)[C@@]3(F)[C@@H](O)C[C@]2(C)[C@@]1(O)C(=O)CO,,16.5%
CN(C)CCOc1cc(-c2cn[nH]c2)ccc1NC(=O)C1COc2ccccc2O1 (stereo not given),,-20.7%
O=C(CC12CC3CC(CC(C3)C1)C2)Nc1cccc2nc(NCCNCCO)ccc12,,-21.8%
COc1cc2nc(-c3cc(F)ccc3O)nc(N[C@@H]3CNC[C@@H]3C(C)(C)O)c2cc1OC,18.7 µM (active),
CCC(=C(CC)c1ccc(O)cc1)c1ccc(O)cc1,,-24.9%
CN1N=C(N)c2cn([C@@H]3O[C@H](COP(=O)(O)O)[C@@H](O)[C@@H]3O)c3ncnc1c23,9.35 µM (active),
O=C(O)C1=CO[C@@H](O[C@@H]2O[C@H](CO)[C@H](O)[C@H](O)[C@H]2O)[C@@H]2C(CO)=CC[C@H]12,,4.24%
CCN(CCO)CCCOc1ccc2c(Nc3cc(CC(=O)Nc4cccc(F)c4)[nH]n3)ncnc2c1,,3.82%
CC(C)n1c(C=C[C@H](O)C[C@H](O)CC(=O)O)c(-c2ccc(F)cc2)c2ccccc21,5.9 µM (active),
O=C(c1ccc(C(=O)N2CCC(N3CCCC3)CC2)c(Nc2ccccc2)c1)N1CCC(N2CCCC2)CC1,,18.3%
CN[C@@H](C)[C@H]1[C@H](O)C[C@@]2(C)[C@@H]3CC[C@H]4C(C)(C)[C@@H](NC)CC[C@@]45C[C@@]35CC[C@]12C,,7.61%
Cc1nc2c([nH]1)CCN(C(=O)c1ccc(NC(=O)c3ccccc3-c3ccccc3)cc1)c1ccccc1-2,,-10.5%
CC[C@H]1OC(=O)[C@H](C)[C@@H](O[C@H]2C[C@@](C)(OC)[C@@H](O)[C@H](C)O2)[C@H](C)[C@@H](O[C@@H]2O[C@H](C)C[C@H](N(C)C)[C@H]2O)[C@](C)(O)C[C@H](C)C(=NOCOCCOC)[C@H](C)[C@@H](O)[C@]1(C)O,,16.6%
Nc1ccn([C@@H]2O[C@H](CO)[C@@H](O)[C@H]2O)c(=O)n1,,-12.5%
O=c1[nH]c(=O)n([C@H]2C[C@@H](O)[C@@H](CO)O2)cc1C(F)(F)F,,-6.35%
O=c1cc(-c2ccc(O)c(O)c2)oc2cc(O)cc(O)c12,,-0.394%
COc1cc(C=CC(=O)O)ccc1O,,4.19%
CC1(C)OC2CC3C4CC(F)C5=CC(=O)C=CC5(C)C4C(O)CC3(C)[C@]2(C(=O)CO)O1 (stereo not given in full),,22.1%
Nc1[nH]nc2nnc(-c3c(-c4ccccc4)nn4ccccc34)cc12,2.64 µM (active),

Structure (SMILES),Potency,"activity change, negative = cytotoxic"
CCC=CC[C@H]1C(=O)CC[C@@H]1CC(=O)OC,,8.52%
COc1ccc2c(c1)CC[C@H]1[C@@H]2CC[C@]2(C)[C@@H](NCCCCCCN3C(=O)C=CC3=O)CC[C@H]12,,-7.73%
COc1ccc(-c2cc3nccn3c(Nc3ncccc3C(N)=O)n2)cc1OC,,-1.63%
CCN1CCC(n2cc(CNc3cc(Cl)c4ncc(C#N)c(Nc5ccc(F)c(Cl)c5)c4c3)nn2)CC1,20.9 µM (active),
CCOC(=O)[C@H]1O[C@H]1C(=O)N[C@@H](CC(C)C)C(=O)NCCC(C)C,,-2.55%
COc1cc2ncn(-c3cc(OCc4ccccc4S(C)(=O)=O)c(C#N)s3)c2cc1OC,,9.94%
O=S(=O)(NCCNCC=Cc1ccc(Br)cc1)c1cccc2cnccc12,16.6 µM (active),
CC=C(C(=CC)c1ccc(O)cc1)c1ccc(O)cc1,,-21.2%
CC(C)CN(C[C@H](O)[C@H](Cc1ccccc1)NC(=O)O[C@H]1CCOC1)S(=O)(=O)c1ccc(N)cc1,,-10.2%
COc1cc2nccc(Oc3ccc(NC(=O)Nc4cc(C)on4)c(Cl)c3)c2cc1OC,18.7 µM (active),
CNC1[C@H](O)C(O[C@@H]2C(O)C(O[C@H]3O[C@H]([C@@H](C)NC)CC[C@H]3N)[C@@H](N)C[C@H]2N)OC[C@]1(C)O (stereo not given in full),,3.05%
CN(CC=CC#CC(C)(C)C)Cc1cccc2ccccc12,,18.6%
CCN1C[C@H](C)n2c(c(O)c3c(=O)n(Cc4ccc(F)c(Cl)c4)nc(C(=O)NC)c32)C1=O,,-4.24%
CCOC(=O)N1CCN([N+]([O-])=NOc2cc(ON=[N+]([O-])N3CCN(C(=O)OCC)CC3)c([N+](=O)[O-])cc2[N+](=O)[O-])CC1,,1.49%
CNc1nc(Nc2ccc(C(=O)N3CCOCC3)cc2OC)ncc1Cl,,-12.8%
CC(C)c1c(C(=O)Nc2ccccc2)c(-c2ccccc2)c(-c2ccc(F)cc2)n1CC[C@H](O)C[C@@H](O)CC(=O)O,20.9 µM (active),
CN[C@H]1[C@@H](O[C@@H]2[C@H](O[C@@H]3[C@@H](O)[C@@H](O)[C@@H](N=C(N)N)[C@@H](O)[C@@H]3N=C(N)N)O[C@H](C)[C@@]2(O)C=O)O[C@@H](CO)[C@@H](O)[C@H]1O,,1.83% [at 9.22 µM]
CCC[C@H](Nc1nc(-c2ccc(NC(=O)NCC)c(OC)c2)ncc1C)c1cccnc1,,-24.3%
COc1ccc(-c2ccc3ncc4c(c3c2)n(-c2ccc(N3CCNCC3)c(C(F)(F)F)c2)c(=O)n4C)cn1,0.0418 µM (active),
O=C1C(c2c(O)[nH]c3ccccc23)=Nc2ccccc21,,-3.26%
